Screening data from PubChem BioAssay.
PLK1 PBD inh = inhibitors of human PLK1 polo-box domain binding | P53350 | Plk1 PBD binding of FITC phosphopeptide, fluorescence polarization | Potency, µM, without a hit: max response, negative = inhibition, hits mostly inhibitors | 360,000 tested, 2.8% active; further: potency means the concentration at half of the fitted maximal effect; series mostly up to about 57 µM; nearly all actives have a fitted effect of over 65% in size
VDR inhibitor = inhibitors of human vitamin D receptor; VDR-SRC2-3 peptide fluorescence polarization, 2 h; 400,000 tested, 0.93% active; AID 504847; Potency, µM, for the others: max response, negative = inhibition, actives largely listed as inhibitors; P11473; further: potency means the concentration at half of the fitted maximal effect
Target sequence (P11473 whole entry, looked up): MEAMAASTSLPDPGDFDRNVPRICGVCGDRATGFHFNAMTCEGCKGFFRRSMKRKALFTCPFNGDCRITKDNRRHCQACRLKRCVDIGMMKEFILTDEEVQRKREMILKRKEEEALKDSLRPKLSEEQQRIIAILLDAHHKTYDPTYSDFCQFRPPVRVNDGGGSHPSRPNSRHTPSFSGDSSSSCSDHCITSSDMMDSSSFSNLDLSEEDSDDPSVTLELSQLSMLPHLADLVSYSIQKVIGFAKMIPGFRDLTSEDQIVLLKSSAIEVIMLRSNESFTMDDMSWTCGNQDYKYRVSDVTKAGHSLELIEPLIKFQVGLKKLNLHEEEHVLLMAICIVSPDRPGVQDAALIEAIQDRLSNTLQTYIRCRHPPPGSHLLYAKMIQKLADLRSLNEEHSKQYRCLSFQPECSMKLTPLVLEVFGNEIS
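Compounds are added to VDR with labelled SRC2-3 coactivator peptide and held 2 h at room temperature. Inhibition of the VDR–peptide interaction is then read as a change in fluorescence polarization.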
CCT chaperon mod = changes cytosolic chaperonin activity | purified chaperonin ATPase assay, HTRF ADP detection, 30 min | activity change, % (concentration not given with the values), hits read low | 360,000 tested, 0.3% active; in the data active means activity change below about -30%
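Enzyme 40 or 20 nM (batch-dependent) in Tris pH 7.4/KCl/MgCl2/DTT; cpd 76 uM single point; ATP 10 uM; 30 min 37 °C; Transcreener ADP HTRF detection, 30 min RT; ratio 665/615.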
G9a inh = G9a (human) methyltransferase inhibition; G9a H3K9 monomethylation, AlphaScreen, 2 h; Potency, µM (highest dose often 102 µM), without a hit: at the top dose activity, negative = inhibition, hits mostly inhibitors; 350,000 tested, 8.8% active; further: potency means the concentration at half of the fitted maximal effect; nearly all actives have a fitted effect of over 75% in size
Target sequence (Q96KQ7 913-1193 limits assumed): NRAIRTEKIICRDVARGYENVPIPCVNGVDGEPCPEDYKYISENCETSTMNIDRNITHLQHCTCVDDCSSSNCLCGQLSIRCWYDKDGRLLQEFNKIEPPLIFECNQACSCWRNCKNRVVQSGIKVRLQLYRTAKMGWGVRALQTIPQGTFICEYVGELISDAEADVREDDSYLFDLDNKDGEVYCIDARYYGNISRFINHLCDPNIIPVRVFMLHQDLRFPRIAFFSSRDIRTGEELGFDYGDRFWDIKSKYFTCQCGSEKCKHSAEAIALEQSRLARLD
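Readings reflect AlphaScreen signal from monomethyl-H3K9 antibody detection. HMT at 20 nM; substrate b-H3K9 500 nM; cofactor SAM 20 uM; 2 h RT reaction; compounds tested as titrations in qHTS with 15 min preincubation.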
MmCpn inh = M. maripaludis TRiC chaperonin inhibition; purified Mm-Cpn ATPase, ADP Transcreener TR-FRET; 330,000 tested, 0.031% active; AID 504842; Potency, µM (doses to about 76.9 µM), inactives show top-dose activity, negative = inhibition, hits mostly inhibitors; further: potency means the concentration at half of the fitted maximal effect; nearly all actives have a fitted effect of over 80% in size
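Compound-treated chaperonin, 25 nM final, turns over 10 uM ATP at 37°C for 30 min following a 10 min preincubation; ADP generated competes with ADP-d2 for Eu-cryptate antibody, lowering FRET.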
Sfp PPTase inh = blocks B. subtilis Sfp PPTase activity; Q9F4F7; Biochemical Sfp PPTase activity, qHTS; Potency, µM, for inactives: largest response in the series, negative = inhibition, hits mostly inhibitors; 310,000 tested, 3.5% active;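 further: the enzyme is Sfp with the accession as filed and its product quenches rhodamine fluorescence; potency means the concentration at half of the fitted maximal effect; 0% = enzyme reaction without inhibitor and -100% = no enzyme wells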
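Fluorescence-quenching assay: 15 nM Sfp-PPTase preincubated 15 min at room temperature with compound, then 5 uM rhodamine-CoA and 12.5 uM BHQ-2-labelled YbbR peptide added. Fluorescence (ex 525/em 598 nm) read at start and after 30 min; difference gives rate.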
Active calls of the source: *; ? = inconclusive; / = no result given; [ ] = dose if it differs, or a comment. Most compounds without a hit are left out; they make up all but 10% or so of the library. Unless noted, the call rests on the fitted dose curve; in most records, active means well fitted curve in the direction sought with a large enough effect; inconclusive means small, poorly fitted or top-dose-only effect, or another doubt; inactive means no such curve, though single readings can be large; an effect the other way counts as inactive or inconclusive. Unless noted, on the % scale 0 is the no-effect control and ±100 the full control effect.

SMILES	PLK1 PBD inh	VDR inhibitor	CCT chaperon mod	G9a inh	MmCpn inh	Sfp PPTase inh
C#CCOCCOCCOCCNc1nc(N2CCN(C(=O)Cn3cc(CCCCN)nn3)CC2)nc(N2CCN(C(=O)[C@H](C)n3cc(CCCN=C(N)N)nn3)CC2)n1	/	/	/	28µM*	-11%	4%
COc1ccc(-c2nc(C)c(CCNC(=O)c3ccco3)s2)cc1	/	-19%	/	-3%[59 µM]	/	/
Cc1ccc(Cn2c(=O)n(Cc3ccccc3)c(=O)c3oc4ccccc4c32)cc1	/	9%	/	-9%[59 µM]	/	/
CCN1CCOC(=O)C1CC(=O)Nc1ccc(C(C)=O)cc1 (stereo not drawn)	/	-9%	/	3.2µM*	/	/
O=C(CCCCCNC(=O)c1ccccc1)C[N+](=O)[O-]	-11%	?	-1	19%[0.0925 µM]	3%	14%
N#C/C(=C\c1ccccc1)C(=O)NNS(=O)(=O)c1ccc(Br)cc1	21µM*	45µM*	0	/	0%	/
CCNC(=O)COC(=O)c1cc(-c2ccco2)nc2ccccc12	?	?	0	40µM*	-5%	16µM*
CSc1nnc(-c2ccccc2SC)o1	30µM*	-7%	-2	-1%	-7%	?
C=CCNC(=O)c1ccccc1NC(=O)c1ccccc1N(C)S(C)(=O)=O	-1%	8%	-2	50µM*	0%	7%
Cc1cccc2c1-c1sc(C(=O)NCCCN3CCN(c4cccc(Cl)c4)CC3)cc1CO2	/	-6%	/	-22%[59 µM]	/	/
Cc1cccc(OCC(=O)NC(Cc2c[nH]c3ccccc23)C(=O)O)c1C (stereo not drawn)	-25%	8%	-1	40µM*	1%	50µM*
COc1cccc(CNC(=O)CSc2nc(=O)[nH]c3c2CCCC3)c1	/	6%	/	-7%[59 µM]	/	/
CC(=O)c1ccc(-n2c(CCC(=O)O)ccc2-c2ccccc2)cc1	0%	0%	1	-14%[2.33 µM]	-2%	22%
Cc1cccc(N2CCN(S(=O)(=O)c3ccc4c(c3)NC(=O)C(C)S4)CC2)c1C (stereo not drawn)	-10%	0%	0	13%	0%	9%
COc1cc(OC)cc(-n2nnnc2SCC(=O)N2CCCC2)c1	0%	3%	-1	21%[12.7 µM]	1%	19%
C[C@]12CC[C@@H]3c4ccc(O)cc4CC[C@H]3[C@@H]1CCC2OC(=O)CCC1CCCC1 (stereo partly drawn)	/	1%	/	2%[59 µM]	/	27%
O=C1N=C(N2CCOCC2)S/C1=C\c1ccccc1OS(=O)(=O)c1ccccc1	-11%	-9%	-4	13%	-13%	26%
N#CCc1nc(-c2cc3ccccc3oc2=O)cs1	-18%	-14%	-32*	-4%	-13%	7%
CCCC[n+]1c(C)sc2ccc(C)cc21	-13%	?	-2	-48%	-1%	-10%
Fc1ccccc1CN1CCCCCCC1	-2%	-6%	3	-50%[12.7 µM]	-2%	56µM*
Cc1ccc(NC(=S)/C(C#N)=C2/Nc3ccccc3S2)cc1	27µM*	/	-3	/	/	/
CCc1nnc(SCc2nc(-c3cccc(Cl)c3)oc2C)c2cc3sc(C)cc3n12	/	4%	/	-27%[59 µM]	/	/
O=C(Nc1ccccc1N1CCCC1)c1cccc(Cl)c1Cl	-9%	7%	2	19%[12.7 µM]	-3%	-6%
Cc1ccc(-n2c3c(cc(C(=O)NCc4ccco4)c2=O)C(=O)CCC3)cc1	1%	4%	-1	/	-3%	1%
O=C1C(Cl)=C(Nc2cccc(O)c2)C(=O)N1Cc1ccccc1	27µM*	3%	-2	35µM*	1%	-3%
SMILES	PLK1 PBD inh	VDR inhibitor	CCT chaperon mod	G9a inh	MmCpn inh	Sfp PPTase inh
COc1cccc(Cn2c(=O)cnc3cnc(Nc4ccccc4)nc32)c1	/	-4%	/	-46%[0.501 µM]	/	-3%
COc1ccc(CNC(=O)CCc2c(C)nn(-c3ccc(N4CCOCC4)nn3)c2C)cc1	/	0%	/	1%[59 µM]	/	/
Cc1ccn2c(-c3n[nH]c(=S)n3Cc3ccccc3)c(C)nc2c1	-16%	-5%	2	7.1µM*	2%	-22%
Cc1ccc(-c2cc(-c3ccccc3)nc(N/N=C/c3cccnc3)n2)cc1	-14%	-3%	-1	/	/	/
CCn1c(SCC(=O)N(C)CC(=O)Nc2ccc(OC)cc2)nnc1-c1ccco1	-20%	3%	6	20µM*	0%	/
CC(CCc1ccccc1)NC(=O)Cn1c(=O)nc(-c2ccccc2F)c2cc(Cl)ccc21 (stereo not drawn)	/	17%	/	5%[12.7 µM]	/	/
COc1ccc(C(=O)Oc2ccc3oc(=O)sc3c2)cc1	-24%	?	0	?	2%	50µM*
CCC(=O)Nc1nc(=S)ss1	21µM*	45µM*	-1	8.9µM*	3%	10µM*
c1ccc(CN2CCC(Nc3nc(-c4cccs4)nc4ccccc34)CC2)cc1	-1%	10%	0	35µM*	-3%	79µM*
CCNC(=S)NNC(=O)c1cc(-c2cccc(OC)c2)nc2ccccc12	-1%	-19%	-3	40µM*	2%	-1%
COc1ccc2[nH]c(=S)[nH]c2c1	-11%	5%	-2	4.5µM*	0%	-1%
Cc1ccc2[nH]c3c(c2c1)CN(C(=O)CN1CCCCC1)CC3	-7%	20%	0	50µM*	-1%	15%
CC(O)(C#CCN1CCCCC1)c1ccccc1 (stereo not drawn)	-7%	-2%	-1	?	0%	16%
Cc1ccc(C)c(OCC(O)CN2CCCCC2C)c1 (stereo not drawn)	-4%	15%	0	15%[59 µM]	-1%	17%
Nc1ccc2nc(SCc3ccc([N+](=O)[O-])cc3)sc2c1	?	-17%	0	40µM*	0%	-9%
Cc1ccc(-n2c(C)cc(C(=O)OCC(=O)N(CC(C)C)C3CCS(=O)(=O)C3)c2C)cc1 (stereo not drawn)	1%	6%	0	?	0%	4%
CC(C)c1ccc(S(=O)(=O)/N=C2/C=CC(=O)c3ccccc32)cc1	/	/	/	11µM*	0%	?
O=C1Nc2ccc(C(F)(F)F)cc2N2CCCC12 (stereo not drawn)	/	/	/	11µM*	-3%	10%
O=C1CN(S(=O)(=O)c2ccc([N+](=O)[O-])cc2)CC(=O)N1	-10%	-1%	-52*	-24%	-2%	6%
CCc1ccc(CN2CCC(n3nccc3NC(=O)c3ccccc3Cl)CC2)cc1	2%	-23%	-2	7%	-2%	10%
COC(=O)C1=C(C)N(Cc2ccc(OC)c(OC)c2)C(=O)C1	21µM*	4%	-2	-13%[59 µM]	0%	8%
